Results filed as inconclusive are left out. Calls of active or inactive are those of the source. Calls come from the whole dose curve; as a rule, active = well fitted inhibition curve with a large enough effect; inconclusive = small, poorly fitted or top-dose-only effect; inactive = flat fitted curve, though single readings scatter. Where a SMILES comes first, the peptide text is derived from it. [ ]: non-standard residue; d: D form. 2Abz = Nc1ccccc1C(=O)O
% is set by controls: 0 for no effect and ±100 for the full control effect.

Calcium and integrin-binding protein 1 (Homo sapiens), sequence (Q99828 whole entry, looked up): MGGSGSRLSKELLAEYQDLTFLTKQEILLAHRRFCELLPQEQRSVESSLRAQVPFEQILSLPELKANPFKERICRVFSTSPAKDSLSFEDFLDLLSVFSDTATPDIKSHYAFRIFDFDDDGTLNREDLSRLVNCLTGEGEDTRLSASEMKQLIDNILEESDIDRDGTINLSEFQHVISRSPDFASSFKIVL

The assay has as its target Calcium and integrin-binding protein 1 (Homo sapiens) (UniProt Q99828). Kind of assay: Primary qHTS for Identification of Calcium Integrin Binding Protein 1 (CIB1) Competitor (AID 1508620).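 Note: GST tagged CIB1 binding a fluorescein labelled alphaIIb integrin peptide tracer; top concentration of the series differs between compounds.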 The following applies: CIB1-GST / FITC-alphaIIb peptide fluorescence polarization; series mostly up to 57.7 µM; activity change, negative = inhibition: at the top concentration. Put shortly:
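Fluorescence polarization competition: CIB1-GST (1 uM final) preincubated with compound 15 min at room temperature, then FITC-labeled alphaIIb peptide (100 nM final) added for another 15 min. Polarization read at Ex 480/Em 540.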
(In qHTS, concentration-response curves come from the screen itself.)
On to `CN[C@@H]1[C@@H](O)[C@@H](O[C@@H]2[C@@H](O)[C@H](O[C@H]3O[C@H](CN)[C@@H](O)[C@H](O)[C@H]3O)[C@@H](N)C[C@H]2NC(=O)[C@@H](O)CN)OC[C@]1(C)O`, for which the “activity change, negative = inhibition” value is 0.192% [at 114 µM] (inactive).
Still for that read-out and setting: for `C=CC1C(O[C@@H]2O[C@H](CO)[C@@H](O)[C@H](O)[C@H]2O)OC=C(C(=O)OC)C1CC(=O)O` (some centres undefined) the value was -2.29% (inactive).
On the same count and under the same terms, for `COC(=O)C1=CO[C@@H](O[C@@H]2O[C@H](CO)[C@@H](O)[C@H](O)[C@H]2O)[C@@H]2[C@@](C)(O)[C@@H](O)C[C@]12O` the value was 4.61% (inactive).
In the case of `COc1cc2c(Nc3ccc(Cl)c(Cl)c3F)ncnc2cc1OCC1C[C@@H]2CN(C)C[C@@H]2C1` (some centres undefined), the Potency entry is “inactive”.
As to `C=C1[C@@H]2[C@H]3OC(=O)C(=C)[C@@H]3CC[C@@](C)(O)[C@@H]2C[C@@H]1O[C@@H]1O[C@H](CO)[C@@H](O)[C@H](O)[C@H]1O`, the “activity change, negative = inhibition” value is 0.395% (inactive).
On the same count and under the same terms, for `COc1cc([C@H]2OC[C@@H]3[C@@H](c4ccc(O[C@@H]5O[C@H](CO)[C@@H](O)[C@H](O)[C@H]5O)c(OC)c4)OC[C@]23O)ccc1O` the value was 2.98% (inactive); for `O=C(O)c1ccc(CCCc2ccc(OCCc3ccc(F)cc3)cc2)o1`, -11.2% [at 114 µM] (inactive).
Still for that read-out and setting: the result for `CC(C)c1cc2c(c(O)c1O[C@@H]1O[C@H](CO)[C@@H](O)[C@H](O)[C@H]1O)CC1(O)CCC(O)C(C)(C)C1CC2` (some centres undefined) reads -4.15% (inactive).
`CN(C)c1cccc(-c2c3c(=O)n(-c4ccccc4Cl)[nH]c3cc(=O)n2C)c1`: the Potency entry was “inactive”.
In the case of `Cc1cc(C)c(S(=O)(=O)N(Cc2ccc(-c3cccc(S(C)(=O)=O)c3)cc2)Cc2ccc(C(F)(F)F)o2)c(C)c1`, the “activity change, negative = inhibition” value is -0.923% [at 114 µM] (inactive).
Same read-out and setting: for `CC(=O)OC[C@@]12[C@@H](OC(C)=O)C[C@@H](C)[C@](C)([C@@H]3C[C@H]4C=CO[C@H]4O3)[C@H]1CCC[C@]21CO1` the value was 2.02% (inactive); for `COc1cc(C[C@H]2COC(=O)[C@@H]2Cc2ccc(O)c(OC)c2)ccc1O`, -6.25% (inactive); for `CC(O)C(O)/C=C/C=C/C(=O)O[C@@H]1C=C2COC(=O)[C@]2(O)[C@@]2(C)CCCC(C)(C)C12` (some centres undefined), 2.57% (inactive).
Same read-out and setting: for `CCCC1=CC2=C(CO1)C(=O)C(C)(OC(=O)c1c(C)cc(OC)cc1O)C(O)C2` (centres undefined) the value was -1.09% (inactive).
Same read-out and setting: the result for `O=C(c1ccc(F)cc1)C1CCN(CCn2c(=O)nc3n(c2=O)CCCC3)CC1` reads 1.48% [at 114 µM] (inactive); that for `NC(=O)[C@H]1CCCCc2c1[nH]c1ccc(Cl)cc21`, -7.03% (inactive); that for `C[C@@H]1O[C@@H](O[C@H]2[C@H](O[C@H]3CO[C@@H](O[C@H]4CC[C@@]5(C)C(CC[C@]6(C)C5CC[C@]57OC[C@@]8(CC[C@](C)(CO)CC85)[C@H](O)C[C@]76C)C4(C)C)[C@H](O[C@@H]4O[C@H](CO)[C@@H](O)[C@H](O)[C@H]4O)[C@H]3O)O[C@H](CO)[C@@H](O)[C@@H]2O)[C@H](O)[C@H](O)[C@H]1O` (some centres undefined), 6.02% [at 30.2 µM] (inactive).
Consider `COc1cc(C2OCC3C(c4ccc(OC5OC(CO)C(O)C(O)C5O)c(OC)c4)OCC23)ccc1O` (centres undefined), for which the “activity change, negative = inhibition” value was -7.36% (inactive).
In the case of `CCC(C)C1NC(=O)C2CCCN2C(=O)C(C(C)C)NC(=O)c2ccccc2NC(=O)C(Cc2ccc(O)cc2)NC(=O)C(C)NC(=O)C(C(C)O)NC1=O` (centres undefined) (cyclo([2Abz]VPITAY); configuration not given here), the “activity change, negative = inhibition” value is 4.46% [at 30.2 µM] (inactive).
The same measure, in the same setting: for `O=C(O)C[C@H](O)C[C@H](O)/C=C/c1c(C2CC2)nc2ccccc2c1-c1ccc(F)cc1` the value was -7.65% [at 114 µM] (inactive); for `CN1CCC(c2c[nH]c3ccc(NC(=O)c4ccc(F)cc4)cc23)CC1`, 0.46% [at 114 µM] (inactive).
On to `COc1ccc(C)c2sc(NC(=O)c3ccncc3)nc12`, for which the “activity change, negative = inhibition” value was 1.1% [at 114 µM] (inactive).
Still for that read-out and setting: for `CC(=O)N1CCN(NC(=O)c2ccc(F)cc2)CC1` the value was -0.686% [at 114 µM] (inactive).
As to `COc1ccc2c3c1O[C@H]1C[C@@H](O)C=C[C@@]31CCN(C)C2`, the “activity change, negative = inhibition” value was -1.05% [at 114 µM] (inactive).
In the case of `COc1c2c(c(C)c3c1C(=O)OC3)OC1(C)CC(O)C3(O)C(C)(C)OC(=O)CCC3(C)C1C2` (centres undefined), the “activity change, negative = inhibition” value is -0.501% (inactive).
For `COc1c2c(c(C)c3c1C(=O)OC3)O[C@@]1(C)C[C@@H](O)[C@]34O[C@](OC)(CC[C@]3(C)[C@H]1C2)OC4(C)C`, the “activity change, negative = inhibition” value was -4.67% (inactive).
On to `CC1(C)CC2C(C1)C1(C)CCC13OC3(CO)C2O` (centres undefined), for which the “activity change, negative = inhibition” value was -0.844% [at 114 µM] (inactive).
Still for that read-out and setting: for `COc1cc(C2Oc3c(O)cc(CCCO)cc3C2CO)ccc1O[C@H]1O[C@H](C)[C@@H](O)[C@H](O)[C@@H]1O` (some centres undefined) the value was 3.12% (inactive).
Still for that read-out and setting: for `CC(=O)OCC(=O)O[C@@H]1[C@H]2[C@@H](OC(=O)c3ccccc3)[C@@H](C)C[C@]2(O)[C@H](OC(C)=O)C2(C)[C@H]3CC(C)(C)C(=O)[C@@H]3CC1(OC(C)=O)[C@@H]2OC(C)=O` (some centres undefined) the value was -3.47% [at 30.2 µM] (inactive).
On to `O=C(/C=C/c1ccc(O)c(O)c1)OCc1ccccc1O[C@@H]1O[C@H](CO)[C@@H](O)[C@H](O)[C@H]1O`, for which the “activity change, negative = inhibition” value is -2.08% (inactive).
Regarding `CC1=C(C)C(=O)OC(C(C)(O)C2CCC3C4CC=C5CC(OC6OC(COC7OC(CO)C(O)C(O)C7O)C(O)C(O)C6O)CC(O)C5(C)C4CCC32C)C1` (centres undefined), the “activity change, negative = inhibition” value was -5.35% [at 30.2 µM] (inactive).
Regarding `C[C@@H]1C[C@H](O)/C=C/[C@H](O)[C@@H](O)CC(=O)O1`, the “activity change, negative = inhibition” value is 4.42% [at 114 µM] (inactive).
Still for that read-out and setting: the result for `CC1OC(OC2C(CO)OC(OCC3OC(OC(=O)C45CCC(C)(C)CC4C4=CCC6C7(C)CCC(OC8OC(C(=O)O)C(O)C(OC9OC(CO)C(O)C(O)C9O)C8O)C(C)(C)C7CCC6(C)C4(C)CC5)C(O)C(O)C3O)C(O)C2O)C(O)C(O)C1O` (centres undefined) reads 0.696% [at 12.4 µM] (inactive).
Regarding `C/C(=C/CO)CC[C@@H]1[C@@]2(C)CCC[C@](C)(C(=O)O)C2CC[C@@]1(C)O` (some centres undefined), the “activity change, negative = inhibition” value is -2.44% (inactive).
Same read-out and setting: the result for `Cc1[nH]cnc1C1CCN(c2nc3cccc4c3n2CCC4=O)CC1` reads 0.388% [at 114 µM] (inactive).
On the same count and under the same terms, the result for `CCC/C=C/C(=O)O[C@H]1CC(C)(C)CC2[C@]13[C@H](O)O[C@@]21CCC2[C@@]4(C)CC[C@H](O[C@@H]5O[C@H](C(=O)O)[C@@H](O)[C@H](O[C@@H]6O[C@H](CO)[C@H](O)[C@H](O)[C@H]6O[C@@H]6O[C@@H](C)[C@H](O)[C@@H](O)[C@H]6O[C@@H]6OC[C@](O)(CO)[C@H]6O)[C@H]5O[C@@H]5O[C@H](CO)[C@H](O)[C@H](O)[C@H]5O)C(C)(C)C4CC[C@@]2(C)[C@]1(C)C[C@H]3OC(C)=O` (some centres undefined) reads -7.58% [at 12.4 µM] (inactive); that for `CC(/C=C/[C@]1(O)[C@@]2(C)CO[C@@]1(C)C[C@@H](O)C2)=C\C(=O)O[C@@H]1O[C@H](CO)[C@@H](O)[C@H](O)[C@H]1O`, 3.13% (inactive).
Still for that read-out and setting: for `CNC(=O)Nc1ccc(OC)c(NC(=O)NC(=O)c2cc(F)c(F)cc2Cl)c1` the value was 2.1% [at 114 µM] (inactive); for `COC(=O)c1cc(CN2CCN(C(=N)N)CC2)cc(C(=O)N2CCN(C(=O)c3ccc(C(=N)N)cc3)CC2)c1`, -0.852% [at 114 µM] (inactive).
